This passage reports growth results from PubChem BioAssay (NCI).

The panel holds about 83,000 compounds, 20% with a hit somewhere; the sample as a whole holds those more often.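 Interpretation: 100, growth as untreated; towards 0, rising growth inhibition; 0, no net growth; 0 to -100, cell death. Compounds scoring below 10 were considered active.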 A number with no mark means an inactive call. The source made the active and inactive calls.

This test concerns SF-295 CNS. Briefly: NCI-60 one-dose screen, 48 h (100 = growth as untreated, 0 = no growth, -100 = all killed). As to conditions: 10 µM unless noted.
Regarding `O=C(/C=C/c1ccc(Cl)cc1)c1ccc(NC(=O)N2CCN(c3cc4c(cc3F)c(=O)c(C(=O)O)cn4C3CC3)CC2)cc1`, the growth is 108%. Next, `O=C(/C=C(/C=C/c1csc2ccccc12)OB(F)F)/C=C/c1csc2ccccc12`: 87%; `CN1CCN(C(=O)[C@]23CCC(C)(C)C[C@H]2C2=CC[C@@H]4[C@@]5(C)C/C(=C/c6cccnc6)C(=O)C(C)(C)[C@@H]5CC[C@@]4(C)[C@]2(C)CC3)CC1`: 74%; `CC1=CCC(OC(=O)C(C)(O)CCC(O)(C(=O)OC2(C)C=CC(O)(C(C)C)CC2)C(C)C)(C(C)C)CC1` (stereo not drawn): 101%. Next, `NC1=NN=C(N)C1=Cc1cc2ccccc2n2nnnc12`: 99.3%. The result for `COc1ccc(NC(N)=NCCCOc2ccc(F)cc2)cc1` reads 70.9%. Regarding `O=C1c2ccc3c4c(ccc(c24)C(=O)N1CCCNCc1ccccc1)C(=O)N(CCCNCc1ccccc1)C3=O`, the growth is -39.7% (active). On to `O=C(NCCNc1nccc(-c2c(-c3cccc(F)c3)nc3sccn23)n1)c1ccc(Cl)cc1`, for which the growth is 73.8%.

Consider `C=C1C(=O)O[C@H]2[C@H]1CC/C(COC(=O)NCCc1c[nH]c3ccc(OC)cc13)=C\CC[C@@]1(C)O[C@@H]21`, for which the growth was 86.2%. For `COc1cc(CC(=O)c2ccc(O)c(OC)c2)ccc1O`, the growth is 98.9%. Next, `CCN(CC)c1ccc(/C=N/NC(=O)CSc2nc3ccccc3c(=O)n2CCc2ccc(S(N)(=O)=O)cc2)c(O)c1`: 38.6%. Turning to `Cc1ccc(-n2c3c(c(-c4ccccc4)c2-c2ccccc2)C2=NCCN2C=N3)cc1`, the growth is 99.2%.

Take `CN1CCN(C(=O)[C@]23CCC(C)(C)C[C@H]2C2=CC[C@@H]4[C@@]5(C)C/C(=C/c6ccncc6)C(=O)C(C)(C)[C@@H]5CC[C@@]4(C)[C@]2(C)CC3)CC1`: the growth is 67.1%. Turning to `C=C(C)[C@@H]1CC[C@]2(C(=O)N3CCN(C)CC3)CC[C@]3(C)[C@H](CC[C@@H]4[C@@]5(C)C/C(=C/c6cccnc6)C(=O)C(C)(C)[C@@H]5CC[C@]43C)[C@@H]12`, the growth was 87.3%. The result for `N/C(=N\C(N)=N\c1nc2ccccc2s1)c1cccc(Cl)c1` reads 12%; that for `CCOC(=O)Nc1ccc(-c2ccc3c(c2)NC(=O)/C3=C\c2ccc[nH]2)cc1`, 101%; that for `CCNC(=O)Oc1ccc(/C(=C(\C)c2ccccc2)c2ccc(OCCN(CC)CC)cc2)cc1`, 43.5%. Regarding `CCOC(=O)/C(C#N)=C1/NNC(=Nc2cccnc2)S1`, the growth is 98.9%. The result for `COc1cccc(-c2nc3occn3c2-c2ccnc(NCCCNS(=O)(=O)c3ccc(C(F)(F)F)cc3)n2)c1` reads 95.2%. Next, `CC(=O)Nc1ccc(-n2cnc3cc(-c4ccc(OCCN5CCCCC5)cc4)ccc32)cc1`: 96.7%; `Cn1ccnc1C(=O)/C=C/c1ccc(CC(=O)Nc2ccc(Cl)cc2)cc1`: 1.24% (active); `C=CCN1C(=O)/C(=C/C(=O)OC)S/C1=N\NC(=O)c1cc2ccc1/C=C\c1ccc(cc1)/C=C\2`: 93.6%. The result for `COc1ccc(/C=C(\C#N)n2nc3cccc(F)c3n2)cc1` reads 99.9%; that for `N/C(=N\C(N)=N\c1nc2ccccc2s1)c1cnccn1`, 28%; that for `Cc1c(C(=O)NCCC(=O)NO)sc2ncnc(Nc3ccc(NC(=O)Nc4cccc(C(F)(F)F)c4)cc3)c12`, 91.8%. For the compound `O=C(Nc1ccc(-c2ccc3c(c2)NC(=O)/C3=C\c2ccc[nH]2)cc1)NC1CC1`, the growth was 90.8%. The result for `S=c1cc(S)c2cc(Br)ccc2[nH]1` reads 100%. Regarding `CCCCOc1ccc(/C=N/Nc2cc(C)nc3ccc(Br)cc23)cc1`, the growth was -80.3% (active). Next, `N/C(=N\C(N)=N\c1nc2ccccc2s1)c1ccnc(Br)c1`: 5.59% (active); `COc1cc(NC(C)CCCNC(=O)CCC(=O)NCCCNCCCCCCCCNCCCNC(=O)CCC(=O)NCCCC(C)Nc2cc(OC)cc3cccnc23)c2ncccc2c1` (stereo not drawn): 85.5%. The result for `COc1cc2nc(-c3ccc(C(F)(F)F)cc3)cc(OCCCN3CCOCC3)c2cc1OC` reads -50.1% (active); that for `O=C(Cn1c[n+](CC(=O)c2ccc(-c3ccccc3)cc2)c2ccccc21)Nc1cccc2cccnc12`, 78.1%; that for `CC(Oc1ccc(C(=O)O)cc1C(F)(F)F)c1ccc(Oc2ccccc2)cn1` (stereo not drawn), 100%.

Turning to `O=C(Nc1ccc(F)cc1)Nc1ccc(NC(=O)c2cc(Cl)nc3ccccc23)cc1`, the growth was 64.6%. The result for `O=C(CCN1CCCC1)Nc1ccc2c(Nc3ccc(F)cc3)c3ccccc3nc2c1` reads 15.2%. Next, `CC(Sc1nc2ccccc2c(=O)n1CCc1ccc(S(N)(=O)=O)cc1)C(=O)Nc1ccc(Cl)cc1` (stereo not drawn): 83.8%; `O=C(N/N=C/c1cc2ccccc2n2nnnc12)Nc1ccccc1`: 104%. In the case of `CC1(C)CC(=O)C2=C(C1)N(c1ccc(F)cc1F)C(N)=C(C#N)C2c1cc(Br)ccc1F` (stereo not drawn), the growth was 105%.
